# Source: PubChem BioAssay (NCATS)
# Inconclusive results are not listed. A number with no mark means an inactive call. The source made the active and inactive calls. Calls come from the whole dose curve; as a rule, active = well fitted curve in the direction sought with a large enough effect; inconclusive = small, poorly fitted or top-dose-only effect, or another doubt; inactive = no such curve, though single readings can be large; an effect the other way counts as inactive or inconclusive.
# Experiment: qHTS of pediatric cancer cell lines to identify multiple opportunities for drug repurposing: Primary screen for Rh41 cells (AID 1347108); note: nearly all actives have a fitted effect of over 70% in size; note: potency is the fitted concentration of half-maximal effect;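 for activity change, negative = cytotoxic: luminescence drop marks cytotoxic hits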
# Settings: Rh41 rhabdomyosarcoma viability, CellTiter-Glo luminescence, 48 h; series mostly up to 46 µM; activity change, negative = cytotoxic: at the top concentration
# Procedure, shortened: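 Cells seeded at 500-1,000 cells/well in growth media, rested 5 hours at 37 degrees C, 5% CO2, then dosed; MIPE compounds at 11-point (from 0.78 nM) and NPC at 8-point (from 0.59 nM) final concentrations. Viability by CellTiter-Glo luminescence after 48 hours.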
Structure (SMILES),"activity change, negative = cytotoxic",Potency
COc1ccc2c3c1O[C@H]1[C@H](O)CC[C@H]4[C@@H](C2)N(C)CC[C@@]341,11.1% [at 92.7 µM],–
COc1cccc2c1C(=O)c1c(O)c3c(c(O)c1C2=O)C[C@@](O)(C(=O)CO)CC3OC1CC(N2CCOC(OC)C2)C(O)C(C)O1 (some centres not stated),–,94.4 nM (active)
CNCC(=O)c1ccc(O)c(O)c1,16.3%,–
COc1cccc([C@@]2(O)CCCC[C@@H]2CN(C)C)c1,7.16%,–
CCCOC(=O)c1cncn1C(C)c1ccccc1 (configuration not stated),32.4%,–
c1ccc(CN2CCNCC2)cc1,-9.61% [at 155 µM],–
COc1c2c(cc3c1OCO3)CCN(C)C2,-0.328%,–
C[C@@H](N)[C@@H](O)c1ccccc1,30.4%,–
O=C(O)CCCc1ccc(N(CCCl)CCCl)cc1,–,inactive
CC(C)c1c(CN(C)C(C)Cc2ccccc2)n(C)n(-c2ccccc2)c1=O (configuration not stated),28.9%,–
CCCCCCCCCC(=O)O[C@H]1CC[C@H]2[C@@H]3CCC4=CC(=O)CC[C@@H]4[C@H]3CC[C@]12C,17.8%,–
CN1C(=O)COc2c(C(=O)NC3CN4CCC3CC4)cc(Cl)cc21 (configuration not stated),–,inactive
CN1C(=O)NC(=O)C(C)(C2=CCCCC2)C1=O (configuration not stated),23.6%,–
NCCc1ccc(O)cc1,16.7%,–
COC(=O)C(Cl)C(=O)OC,17.2%,–
C=C(C)[C@H]1CN[C@H](C(=O)O)[C@H]1CC(=O)O,19.7%,–
O=[N+]([O-])O[C@H]1CO[C@H]2[C@@H]1OC[C@H]2O[N+](=O)[O-],29.4%,–
O=P1(N(CCCl)CCCl)NCCCO1 (configuration not stated),–,inactive
CCC1(c2ccccc2)C(=O)N(COC)C(=O)N(COC)C1=O,10%,–
C=CCC1([C@H](C)CCC)C(=O)NC(=O)NC1=O,11.5% [at 92.7 µM],–

# Experiment: qHTS of pediatric cancer cell lines to identify multiple opportunities for drug repurposing: Confirmatory screen for NB1643 cells (AID 1347109); note: nearly all actives have a fitted effect of over 45% in size; note: potency is the fitted concentration of half-maximal effect;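 for activity change, negative = cytotoxic: plate controls were DMSO for no effect and bortezomib for full effect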
# Settings: NB1643 neuroblastoma cell viability; series mostly up to 45.9 µM; activity change, negative = cytotoxic: at the top concentration
# Procedure, shortened: (§1)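 Cells (500-1,000/well) in growth media were settled 5 h at 37 degrees C, then given compounds for 48 h. Viability was read as CellTiter-Glo luminescence. Primary runs used MIPE at 11 points (0.78 nM-46 µM) and NPC at 8 points (0.59 nM-46 µM); follow-ups used 11 points.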
Structure (SMILES),"activity change, negative = cytotoxic [%]",Potency
C[C@](O)(CS(=O)(=O)c1ccc(F)cc1)C(=O)Nc1ccc(C#N)c(C(F)(F)F)c1,9.7,–
C[C@]12CCC(=O)C=C1CC[C@@H]1[C@@H]2CC[C@@]2(C)[C@H]1CC[C@]2(C)O,-9.13,–
CCOP(=S)(OCC)Oc1ccc2c(C)c(Cl)c(=O)oc2c1,-57.1,–
O=C(N/N=C/c1ccc([N+](=O)[O-])o1)c1cc([N+](=O)[O-])cc([N+](=O)[O-])c1O,-1.59,–
COc1cccc2c1C(=O)c1c(O)c3c(c(O)c1C2=O)C[C@@](O)(C(=O)CO)CC3OC1CC(N2CCOC(OC)C2)C(O)C(C)O1 (some centres not stated),–,14.7 nM (active)
CCCN(CCC)C(=O)Cc1c(-c2ccc(Cl)cc2)nc2ccc(Cl)cn12,-29,–

# Experiment: qHTS of pediatric cancer cell lines to identify multiple opportunities for drug repurposing: Confirmatory screen for A673 cells (AID 1347110);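 note: cells exposed to compound for 48 h before the viability read; nearly all actives have a fitted effect of over 65% in size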; note: potency is the fitted concentration of half-maximal effect;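 for activity change, negative = cytotoxicity: plate controls were DMSO neutral control for no effect and bortezomib positive control for full effect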
# Settings: A673 Ewing sarcoma cell viability; series mostly up to 45.9 µM; activity change, negative = cytotoxicity: at the top concentration
# Excerpt: Drug repurposing or repositioning has been offered as a strategy for drug development in oncology programs. This approach has special potential for childhood cancers and other rare or orphan diseases, where the expected return on new drug development has been a disincentive to pharmaceuticals.
# In this project we exploit the poly-pharmacology of drugs to discover new indications via phenotypic screening of a panel of 19 well-characterized cell lines derived from solid tumors seen in children and adolescents. The goal is to identify approved drugs with previously unrecognized anticancer properties that has the potential to reveal new mechanisms and biological processes involved in carcinogenesis or drug resistance. We employed a titration-based paradigm (quantitative high-throughput screening or qHTS), where all compounds were tested at multiple concentrations for their effect on cell viability. Concentration-response curves (CRCs) were derived directly from the primary screen, and both potency and efficacy values were used to identify compounds with robust bioactivity profiles. We screened the NIH Chemical Genomics Center (NCGC) Pharmaceutical Collection (NPC) and Mechanism Interrogation Plate (MIPE) small molecule collections of approved and investigational compounds against these cell lines; and measured metabolically active cells after 48 hours of compound treatment as a proxy for cell viability.
# Assay Submitter: Nathalia J. Martinez, National Center for Advancing Translational Sciences, National Institutes of Health, Rockville, MD, USA; email: natalia.martinez@nih.gov.
# [1] Shen, M et al. Quantitative high-throughput phenotypic screening of pediatric cancer cell lines identifies multiple opportunities for drug repurposing. Oncotarget 2017 Dec 19;9(4):4758-4772. PMID 29435139.
# The cells were obtained from University of North Carolina (UNC), Pediatric Preclinical Testing Program (PPT), and Coriell Institute (CI).
# qHTS cell viability assay:
# Cells were assayed in growth media at a density of 500-1,000 cells/well. Five microliters of cells were dispensed into 1,536-well, white, solid-bottom, TC-treated plates (Greiner Bio One) using a multidrop dispenser and incubated at 37 degrees C, 5% CO2, under a humidified atmosphere for 5 hours. Twenty-three nanoliters of compounds and controls (neutral control DMSO or positive control bortezomib at final concentration of 2.3 uM) were subsequently transferred by Kalypsys pintool. For primary screens, the MIPE collection was tested at 11-point dilutions (final concentrations range from 0.78 nM to 46 µM) and the NPC collection at 8-point dilutions (final concentrations range from 0.59 nM to 46 µM). Compounds tested in follow-up screens were assayed at 11-point dilutions. Cells were incubated for 48 hours, followed by addition of 3 uL of CellTiter-Glo (Promega). After a 15min incubation at room temperature, samples were analyzed for luminescence intensity using a ViewLux High-throughput CCD imager equipped with clear filters.
Structure (SMILES),"activity change, negative = cytotoxicity [%]",outcome,Potency
C[C@]12CCC(=O)C=C1CC[C@@H]1[C@@H]2CC[C@@]2(C)[C@H]1CC[C@]2(C)O,-5.83,–,–
CCOP(=S)(OCC)Oc1ccc2c(C)c(Cl)c(=O)oc2c1,-0.164,–,–
O=C(N/N=C/c1ccc([N+](=O)[O-])o1)c1cc([N+](=O)[O-])cc([N+](=O)[O-])c1O,–,inactive,–
COc1cccc2c1C(=O)c1c(O)c3c(c(O)c1C2=O)C[C@@](O)(C(=O)CO)CC3OC1CC(N2CCOC(OC)C2)C(O)C(C)O1 (some centres not stated),–,–,23.3 nM (active)
CCCN(CCC)C(=O)Cc1c(-c2ccc(Cl)cc2)nc2ccc(Cl)cn12,–,–,10400 nM (active)
O=P1(N(CCCl)CCCl)NCCCO1 (configuration not stated),4.07,–,–

# Experiment: qHTS of pediatric cancer cell lines to identify multiple opportunities for drug repurposing: Confirmatory screen for SK-N-MC cells (AID 1347111);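 note: cells exposed to compound for 48 h before the readout; nearly all actives have a fitted effect of over 70% in size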; note: potency is the fitted concentration of half-maximal effect;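 for activity change, negative = cytotoxic: plate controls were DMSO for no effect and bortezomib for full effect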
# Settings: SK-N-MC cell viability; series mostly up to 45.9 µM; activity change, negative = cytotoxic: at the top concentration
# Procedure, shortened: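 Metabolically active cells were quantified by ATP-dependent luminescence (CellTiter-Glo, 15 min at room temperature) following 48 h treatment. Cells had been plated at 500-1,000 per well and settled for 5 h beforehand.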
Structure (SMILES),"activity change, negative = cytotoxic [%]",Potency
C[C@](O)(CS(=O)(=O)c1ccc(F)cc1)C(=O)Nc1ccc(C#N)c(C(F)(F)F)c1,-86.8,–
O=C(N/N=C/c1ccc([N+](=O)[O-])o1)c1cc([N+](=O)[O-])cc([N+](=O)[O-])c1O,–,10400 nM (active)
CC(NC(C)(C)C)C(=O)c1cccc(Cl)c1 (configuration not stated),–,3290 nM (active)
COc1cccc2c1C(=O)c1c(O)c3c(c(O)c1C2=O)C[C@@](O)(C(=O)CO)CC3OC1CC(N2CCOC(OC)C2)C(O)C(C)O1 (some centres not stated),–,3.7 nM (active)
O=C(O)CCCc1ccc(N(CCCl)CCCl)cc1,–,23300 nM (active)
O=P1(N(CCCl)CCCl)NCCCO1 (configuration not stated),-2.53,–

# Experiment: qHTS of pediatric cancer cell lines to identify multiple opportunities for drug repurposing: Confirmatory screen for BT-12 cells (AID 1347112); note: nearly all actives have a fitted effect of over 55% in size; note: potency is the fitted concentration of half-maximal effect; for activity change, negative = cytotoxic: % is set by controls: 0 for no effect and ±100 for the full control effect
# Settings: BT-12 rhabdoid tumor cells, viability; series mostly up to 45.9 µM; activity change, negative = cytotoxic: at the top concentration
# Procedure, shortened: as §1
Structure (SMILES),"activity change, negative = cytotoxic [%]",Potency
C[C@](O)(CS(=O)(=O)c1ccc(F)cc1)C(=O)Nc1ccc(C#N)c(C(F)(F)F)c1,-7.28,–
C[C@]12CCC(=O)C=C1CC[C@@H]1[C@@H]2CC[C@@]2(C)[C@H]1CC[C@]2(C)O,-9.02,–
CCOP(=S)(OCC)Oc1ccc2c(C)c(Cl)c(=O)oc2c1,-14.8,–
O=C(N/N=C/c1ccc([N+](=O)[O-])o1)c1cc([N+](=O)[O-])cc([N+](=O)[O-])c1O,-6.67,–
CC(NC(C)(C)C)C(=O)c1cccc(Cl)c1 (configuration not stated),-11.1,–
COc1cccc2c1C(=O)c1c(O)c3c(c(O)c1C2=O)C[C@@](O)(C(=O)CO)CC3OC1CC(N2CCOC(OC)C2)C(O)C(C)O1 (some centres not stated),–,46.5 nM (active)
O=C(O)CCCc1ccc(N(CCCl)CCCl)cc1,-4.63,–
CCCN(CCC)C(=O)Cc1c(-c2ccc(Cl)cc2)nc2ccc(Cl)cn12,-11.9,–
O=P1(N(CCCl)CCCl)NCCCO1 (configuration not stated),-7.99,–

# Experiment: qHTS of pediatric cancer cell lines to identify multiple opportunities for drug repurposing: Confirmatory screen for LAN-5 cells (AID 1347113); note: nearly all actives have a fitted effect of over 65% in size; for activity change, negative = cytotoxicity: % is set by controls: 0 for no effect and ±100 for the full control effect
# Settings: LAN-5 neuroblastoma cell viability; series mostly up to 45.9 µM; activity change, negative = cytotoxicity: at the top concentration
# Procedure, shortened: as §1
Structure (SMILES),"activity change, negative = cytotoxicity [%]",outcome
C[C@](O)(CS(=O)(=O)c1ccc(F)cc1)C(=O)Nc1ccc(C#N)c(C(F)(F)F)c1,18.6,–
C[C@]12CCC(=O)C=C1CC[C@@H]1[C@@H]2CC[C@@]2(C)[C@H]1CC[C@]2(C)O,4.63,–
O=C(N/N=C/c1ccc([N+](=O)[O-])o1)c1cc([N+](=O)[O-])cc([N+](=O)[O-])c1O,5.48,–
CCCN(CCC)C(=O)Cc1c(-c2ccc(Cl)cc2)nc2ccc(Cl)cn12,-9.64,–
O=P1(N(CCCl)CCCl)NCCCO1 (configuration not stated),–,inactive
